Results as given in PubChem BioAssay (NCATS).
“And” between values parts separate entries of the source, which are not always exact repeats. Equal entries are not always repeated. Results filed as inconclusive are left out. The source made the active and inactive calls. Unless noted, calls come from the whole dose curve; as a rule, active = well fitted curve in the direction sought with a large enough effect; inconclusive = small, poorly fitted or top-dose-only effect, or another doubt; inactive = no such curve, though single readings can be large; an effect the other way counts as inactive or inconclusive.

Tests used:
[1] = AP1 Signaling Pathway (AID 357; active = well fitted curve in either direction with a large enough effect, not every such curve was filed as active; note: % is set by controls: 0 for no effect and ±100 for the full control effect)
How it was run: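 In this screen, ME-180 cells in Opti-MEM with 0.5% dialyzed FBS received EC50 EGF and compound titrations for 5 h. AP-1 reporter beta-lactamase was detected via CCF4 ratio, giving AC50 for positive and negative modulators.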

[2] = NFAT Signaling Pathway (AID 444; active = well fitted curve in either direction with a large enough effect, not every such curve was filed as active;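 note: carbachol stimulus at about its EC50 of 1 µM final; % is set by controls: 0 for no effect and ±100 for the full control effect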); settings: Jurkat NFAT-bla M1, carbachol, beta-lactamase ratio, 5 h
How it was run: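 Jurkat cells carrying an NFAT-driven β-lactamase reporter and co-transfected muscarinic M1 receptor were treated with compound plus carbachol (1 uM final, an EC50 level) for 5 h at 37 °C. CCF4 loading followed for 1 h at RT; 460/530 nm ratio gave %activity.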

[3] = Stat Signaling Pathway (AID 446; active = well fitted curve in either direction with a large enough effect, not every such curve was filed as active;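 note: ME-180 cervical cancer cells given 40 pM IL-6 alongside compound; SIE-controlled beta-lactamase reporter measured as 460/530 nm FRET emission ratio; % is set by controls: 0 for no effect and ±100 for the full control effect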)
How it was run: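 Emission at 460 and 530 nm (excitation 405 nm) reports SIE-controlled beta-lactamase in ME-180 cells. Cells received compound with 40 pM IL-6 for 5 hrs at 37 C; data scaled between 300 pM IL-6 and 125 nM JAK-inhibitor controls.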

[4] = molecular target: Glucocorticoid receptor (Homo sapiens) (UniProt P04150); assay: GR-GFP Redistribution (AID 450;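 active = compounds whose dose series gives a full or clear partial fitted curve of increased nuclear translocation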; note: potency is the fitted concentration of half-maximal effect); settings: U2OS GR-GFP nuclear translocation, laser cytometry, 2 h
Sequence of Glucocorticoid receptor (Homo sapiens) (P04150 whole entry, looked up, the tested form may be a part): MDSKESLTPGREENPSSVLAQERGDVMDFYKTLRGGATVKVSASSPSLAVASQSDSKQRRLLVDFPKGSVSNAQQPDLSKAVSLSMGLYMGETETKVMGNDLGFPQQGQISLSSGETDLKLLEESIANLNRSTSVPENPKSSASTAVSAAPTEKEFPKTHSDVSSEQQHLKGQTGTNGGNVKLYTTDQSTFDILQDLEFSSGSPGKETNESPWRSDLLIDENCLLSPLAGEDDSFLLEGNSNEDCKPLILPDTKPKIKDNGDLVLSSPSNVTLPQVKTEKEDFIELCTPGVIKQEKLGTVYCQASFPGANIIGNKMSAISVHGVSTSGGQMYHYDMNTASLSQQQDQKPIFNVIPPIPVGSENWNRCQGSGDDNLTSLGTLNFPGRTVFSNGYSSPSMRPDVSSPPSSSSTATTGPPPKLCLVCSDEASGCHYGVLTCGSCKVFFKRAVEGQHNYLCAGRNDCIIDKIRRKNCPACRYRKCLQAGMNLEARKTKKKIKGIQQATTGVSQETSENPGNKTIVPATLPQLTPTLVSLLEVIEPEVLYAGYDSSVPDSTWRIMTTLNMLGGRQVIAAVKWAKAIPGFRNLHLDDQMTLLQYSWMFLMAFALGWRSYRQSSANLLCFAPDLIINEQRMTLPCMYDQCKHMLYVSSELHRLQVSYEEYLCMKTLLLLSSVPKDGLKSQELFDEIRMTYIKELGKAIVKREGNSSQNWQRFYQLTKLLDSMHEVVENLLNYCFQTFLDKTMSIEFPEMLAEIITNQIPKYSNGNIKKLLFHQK

[5] = molecular target: Glucocorticoid receptor (Homo sapiens) (UniProt P04150); assay: GR-EFC Redistribution (AID 451; calls by dose curve; note: potency is the fitted concentration of half-maximal effect); settings: CHO-K1 GR-EFC translocation, beta-gal luminescence, 2 h
How it was run: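 CHO-K1 cells stably expressing nuclear-localized β-gal enzyme acceptor and GR fused C-terminally to the enzyme donor fragment; ligand-driven nuclear translocation restores β-gal by complementation. Compounds titrated up to 46 uM final, 2 h at 37 °C; luminescence read.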

[6] = molecular target: Mitogen-activated protein kinase 10 (Mus musculus) (UniProt Q61831); assay: JNK3 AlphaScreen Assay (AID 530; active = well fitted curve in either direction with a large enough effect, not every such curve was filed as active;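 note: kinase came from lysate of stimulated human HepG2 cells; signal reports phosphorylation of biotinylated GST-cJun 1-79 at Ser73 with 10 µM ATP; % is set by controls: 0 for no effect and ±100 for the full control effect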)
How it was run: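 Biotinylated GST-cJun(1-79) served as substrate for JNK3 in HepG2 lysates stimulated with IL-1beta and TNF-alpha. ATP was 10 uM final, pH 7.6. Ser73 phosphorylation was quantified by AlphaScreen (680 nm excitation).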

[7] = qHTS Assay for Lipid Storage Modulators (AID 1519; calls by dose curve); settings: Drosophila S3 cells, BODIPY lipid droplet/cell ratio, laser cytometry, cells loaded with oleic acid
How it was run: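 Cells seeded at 5,000 per well were treated with compounds over a concentration series and loaded with oleic acid (400 uM, as added). Lipid droplet fluorescence (488 nm excitation, 500-530 nm channel) was read by laser-scanning cytometry and normalized to 20 uM Triacsin C.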

[8] = molecular target: 3',5'-cyclic-AMP phosphodiesterase 4B (Homo sapiens) (UniProt Q07343); assay: qHTS Assay for Inhibitors of PDE-IV (AID 607; active = well fitted activation curve with a large enough effect in the main read-out, with a control signal flat, not every such curve was filed as active; note: % of control where 0% means no effect)
Sequence of 3',5'-cyclic-AMP phosphodiesterase 4B (Homo sapiens) (Q07343 whole entry, looked up): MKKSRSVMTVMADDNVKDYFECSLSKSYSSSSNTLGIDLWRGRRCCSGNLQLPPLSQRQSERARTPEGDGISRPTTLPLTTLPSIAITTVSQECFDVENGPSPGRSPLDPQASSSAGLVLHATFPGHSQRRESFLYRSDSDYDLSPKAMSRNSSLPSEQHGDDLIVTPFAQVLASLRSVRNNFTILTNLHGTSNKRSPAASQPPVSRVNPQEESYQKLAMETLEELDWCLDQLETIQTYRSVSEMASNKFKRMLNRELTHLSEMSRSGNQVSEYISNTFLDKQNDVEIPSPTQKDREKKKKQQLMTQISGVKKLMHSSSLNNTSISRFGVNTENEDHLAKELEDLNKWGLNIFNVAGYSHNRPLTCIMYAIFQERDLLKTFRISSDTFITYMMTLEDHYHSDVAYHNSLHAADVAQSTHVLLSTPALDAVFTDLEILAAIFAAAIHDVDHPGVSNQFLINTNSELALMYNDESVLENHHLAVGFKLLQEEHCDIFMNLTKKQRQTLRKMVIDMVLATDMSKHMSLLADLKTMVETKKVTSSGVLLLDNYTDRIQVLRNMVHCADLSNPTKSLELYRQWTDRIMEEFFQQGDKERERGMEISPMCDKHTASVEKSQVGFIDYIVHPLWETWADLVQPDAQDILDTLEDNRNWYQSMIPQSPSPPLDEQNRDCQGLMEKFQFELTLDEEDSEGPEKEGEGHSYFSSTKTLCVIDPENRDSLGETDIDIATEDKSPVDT
How it was run: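 The readout is membrane depolarisation from a cAMP-sensing CNG channel, detected with a potential dye at ex 535/em 590. Cells were HEK293-derived (endogenous PDE-IV) at 1000 cells/well, titrated up to 22.9 uM final.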

[9] = molecular target: Ubiquitin carboxyl-terminal hydrolase 1 (Homo sapiens) (UniProt O94782); assay: Inhibitors of USP1/UAF1: Pilot qHTS (AID 504865);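 note: rhodamine fluorescence freed from ubiquitin-rhodamine substrate followed over time; top concentration of the series differs between compounds; % is set by controls: 0 for no effect and ±100 for the full control effect; nearly all actives have a fitted effect of over 35% in size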
Sequence of Ubiquitin carboxyl-terminal hydrolase 1 (Homo sapiens) (O94782 whole entry, looked up): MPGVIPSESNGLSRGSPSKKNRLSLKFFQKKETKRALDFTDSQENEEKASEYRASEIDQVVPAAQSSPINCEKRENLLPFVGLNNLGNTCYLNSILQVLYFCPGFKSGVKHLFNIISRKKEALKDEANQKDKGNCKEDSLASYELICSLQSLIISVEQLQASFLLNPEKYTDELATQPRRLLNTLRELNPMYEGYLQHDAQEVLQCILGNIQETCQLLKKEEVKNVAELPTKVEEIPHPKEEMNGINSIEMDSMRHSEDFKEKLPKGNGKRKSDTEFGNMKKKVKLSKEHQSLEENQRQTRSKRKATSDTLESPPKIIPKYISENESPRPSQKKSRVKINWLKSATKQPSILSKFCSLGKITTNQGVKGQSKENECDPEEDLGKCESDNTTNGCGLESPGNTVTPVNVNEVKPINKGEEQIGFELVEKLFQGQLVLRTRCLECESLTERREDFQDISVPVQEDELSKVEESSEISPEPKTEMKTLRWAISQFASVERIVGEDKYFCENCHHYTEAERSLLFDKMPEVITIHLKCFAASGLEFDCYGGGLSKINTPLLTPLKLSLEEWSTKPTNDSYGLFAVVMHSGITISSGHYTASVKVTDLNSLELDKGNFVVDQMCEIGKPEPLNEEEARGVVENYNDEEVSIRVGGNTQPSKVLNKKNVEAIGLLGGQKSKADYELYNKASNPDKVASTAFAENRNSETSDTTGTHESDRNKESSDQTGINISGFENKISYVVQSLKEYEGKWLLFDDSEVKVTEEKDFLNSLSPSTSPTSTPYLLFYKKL
How it was run: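 USP1/UAF1 complex (1nM) preincubated with compound 15 min at room temperature, then Ub-Rho substrate (150nM final) added. Fluorescence read kinetically at 480/540 nm, 6 reads every 60 seconds. Buffer: 50mM HEPES pH 7.8, 0.5mM EDTA, 0.1 mg/ml BSA, 1mM TCEP, 0.01% Tween-20.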

[10] = molecular target: ATP-dependent 6-phosphofructokinase (Trypanosoma brucei brucei) (UniProt O15648); assay: qHTS Assay to Find Inhibitors of T. brucei phosphofructokinase: hit validation (AID 492961)
Sequence of ATP-dependent 6-phosphofructokinase (Trypanosoma brucei brucei) (O15648 whole entry, looked up): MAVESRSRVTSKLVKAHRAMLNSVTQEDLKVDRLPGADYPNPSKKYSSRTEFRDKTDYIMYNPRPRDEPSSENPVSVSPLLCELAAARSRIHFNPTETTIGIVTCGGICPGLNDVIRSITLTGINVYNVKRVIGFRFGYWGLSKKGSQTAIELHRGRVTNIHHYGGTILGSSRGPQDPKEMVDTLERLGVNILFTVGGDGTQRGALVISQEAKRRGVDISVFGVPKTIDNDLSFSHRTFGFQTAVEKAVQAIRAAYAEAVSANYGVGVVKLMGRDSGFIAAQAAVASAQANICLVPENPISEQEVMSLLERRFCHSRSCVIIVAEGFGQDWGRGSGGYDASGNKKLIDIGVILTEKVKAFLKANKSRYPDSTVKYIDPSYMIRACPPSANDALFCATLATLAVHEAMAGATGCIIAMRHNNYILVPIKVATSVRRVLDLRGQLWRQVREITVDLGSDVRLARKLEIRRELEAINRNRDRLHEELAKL
How it was run: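 Reaction: 0.1 M triethanolamine pH 8.0, 5 mM MgCl2, F6P 0.5 mM, ATP 0.1 mM, PFK 1.25 nM, 45 min RT. Read-out: ADP-Glo luminescence. Analysis: concentration-response fits, classed by r2 and efficacy.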

[11] = qHTS profiling for inhibitors of Plasmodium falciparum proliferation (AID 504749);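 note: 0% = DMSO vehicle and full inhibition = artemisinin control; nearly all actives have a fitted effect of over 60% in size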; settings: P. falciparum in erythrocytes, SYBR Green DNA, 72 h, at 12.8 µM (top of the series)
How it was run: (§1)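 Fluorescence of SYBR Green-bound parasite DNA, read at 485/535 nm, served as the growth measure. Infected erythrocytes were cultured with compound 72 h; artemisinin (0.29 uM) and DMSO wells defined the normalization range.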

C2A = assay: as above; settings: P. falciparum in erythrocytes, SYBR Green DNA, 72 h; series mostly up to 12.8 µM
How it was run: as §1

CP201 = assay: as above; settings: P. falciparum in erythrocytes, SYBR Green DNA, 72 h; series mostly up to 12.8 µM
How it was run: as §1

CP238 = assay: as above; settings: P. falciparum in erythrocytes, SYBR Green DNA, 72 h; series mostly up to 12.8 µM
How it was run: as §1

CP250 = assay: as above; settings: P. falciparum in erythrocytes, SYBR Green DNA, 72 h; series mostly up to 12.8 µM
How it was run: as §1

FAB9 = assay: as above; settings: P. falciparum in erythrocytes, SYBR Green DNA, 72 h; series mostly up to 12.8 µM
How it was run: as §1

JCK = assay: as above; settings: P. falciparum in erythrocytes, SYBR Green DNA, 72 h; series mostly up to 12.8 µM
How it was run: as §1

PC49 = assay: as above; settings: P. falciparum in erythrocytes, SYBR Green DNA, 72 h; series mostly up to 12.8 µM
How it was run: as §1

SC27B = assay: as above; settings: P. falciparum in erythrocytes, SYBR Green DNA, 72 h; series mostly up to 12.8 µM
How it was run: as §1

[12] = S16 Schwann cell PMP22 intronic element firefly luciferase assay (AID 624032);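 note: plate controls were DMSO for no effect and PTC124 positive control mean for full effect; nearly all actives have a fitted effect of over 30% in size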
How it was run: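 Rat S16 Schwann cells stably carrying a PMP22 intronic element-driven Fluc reporter were seeded overnight, then exposed to compounds for 24 h at 37 °C. Luminescence was normalized to PTC124 (positive control) and DMSO (0% activity).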

[13] = measured here: cell count channel max response
[14] = measured here: lipid channel max response

CC(=O)O[C@@H]1C(=O)[C@@]2(C)[C@H](O)C[C@H]3OC[C@]3(OC(C)=O)[C@@H]2[C@H](OC(=O)c2ccccc2)[C@@]2(O)C[C@H](OC(=O)[C@@H](O)[C@@H](NC(=O)c3ccccc3)c3ccccc3)C(C)=C1C2(C)C (stereo in doubt)
inactive: outcome [1] | activity change, negative = inhibition ([2]; at 17.2 µM (top of the series)) 6.42% | activity change, negative = inhibition ([2]; at 38 µM (top of the series)) 6.57% | outcome [3] | Potency [4] > 46 µM and > 20.6 µM | Potency [5] > 46 µM and > 20.6 µM | Potency [6] | activity change, negative = inhibition ([7]; at 25.7 µM (top of the series)) -8.68%
-13.6%: max response [7, 14]
-5.62%: max response [7, 13]

COc1cc2cc3c4cc(OC)c(OC)cc4cc[n+]3c(C)c2cc1OC
-9.88%: max response [7, 14]
inactive: outcome [1] | outcome [3] | Potency [4] > 20.6 µM | Potency [5] > 20.6 µM | outcome [8] | activity change, negative = inhibition ([7]; at 25.7 µM (top of the series)) 0.187% | Potency [9]
-9.25%: max response [7, 13]

Cc1ncc([N+](=O)[O-])n1C[C@H](O)CCl
inactive: outcome [1] | activity change, negative = inhibition ([2]; at 17.2 µM (top of the series) unless noted) -7.59% | outcome [3] | Potency [4] > 20.6 µM | Potency [5] > 20.6 µM | Potency [6] | activity change, negative = inhibition ([7]; at 25.7 µM (top of the series)) -1.27% | outcome [10] | Potency [9] | activity, negative = inhibition ([11]; parasite line A) 1% | activity, negative = inhibition ([11]; parasite line B) 10.5% | Potency (C2A) | Potency (CP201) | Potency (CP238) | Potency (CP250) | Potency (FAB9) | Potency (JCK) | Potency (PC49) | Potency (SC27B)
8.08%: max response [7, 13]
6.22%: max response [7, 14]

CN1CCC2(CC1)CCN(C(=O)c1ccncc1)CC2
6.89%: max response [7, 14]
inactive: outcome [1] | outcome [3] | Potency [5] > 46 µM | Potency [6] | outcome [8] | activity change, negative = inhibition ([7]; at 57.5 µM (top of the series)) -3.65%
10.6%: max response [7, 13]

NS(=O)(=O)c1cc2c(cc1Cl)N[C@@H](C(Cl)Cl)NS2(=O)=O
inactive: outcome [1] | outcome [3] | Potency [6] | outcome [8] | activity change, negative = inhibition ([7]; at 25.7 µM (top of the series)) -2.63% | outcome [10] | Potency [9] | Potency [12] | activity, negative = inhibition ([11]; parasite line A) -8.3% | activity, negative = inhibition ([11]; parasite line B) 4.19% | Potency (C2A) | Potency (CP201) | Potency (CP238) | Potency (CP250) | Potency (FAB9) | Potency (JCK) | Potency (PC49) | Potency (SC27B)
-19.9%: max response [7, 13] | max response [7, 14]

CN1CCCN([C@@H](c2ccccc2)c2ccc(Cl)cc2)CC1
4.14%: max response [7, 13]
1.38%: max response [7, 14]
inactive: outcome [1] | outcome [3] | Potency [4] > 20.6 µM | Potency [5] > 20.6 µM | Potency [6] | activity change, negative = inhibition ([7]; at 25.7 µM (top of the series)) -4.42% | Potency [9]
